In all, about 52,000 sequences went through this assay and about 3,800 (7.3%) were called active. Cut-off read from the data, not from the text of the source: active = GI50 up to about 1.1 µM and inactive = higher. Only a sample is shown. Measured potencies and affinities stand elsewhere.
These substances were tested on HOP-92.

Q: With “[Bis(aminomethyl)diethylsilane]tetrachloroplatinum(IV), CHEMBL2146203” as the substance, how does the GI50 read?
A: The GI50 was 4.25 µM.

Q: Which GI50 does the source give for “[Bis(aminomethyl)dimethylsilane]dichloroplatinum (II), CHEMBL2146201” here?
A: Its GI50 is 29.4 µM.

Q: For “[Bis(aminomethyl)pentamethylenesilane]dichloropaltinum(II), CHEMBL2146202”, which GI50 is on record?
A: The GI50 was 40.4 µM.

Q: Which GI50 does the source give for “[Bis(aminomethyl)dimethylsilane]tetrachloroplatinum(IV), CHEMBL2146190” here?
A: The GI50 was 14.4 µM.

Q: How did the GI50 turn out when “[Bis(aminomethyl)tetramethylenesilane]dichloropaltinum(II), CHEMBL2146205” was run?
A: The GI50 was 28.4 µM.

Q: How did the GI50 turn out when “mu-(1,7-nanodiamine-N,N')bis-(cis-aminedichloroplatimum (II)), CHEMBL2146215” was run?
A: Its GI50 is 41.8 µM.

Q: Which GI50 does the source give for “cis-Bis[[(trimethylsilyl)methyl]amino]tetrachloroplatinum(IV), CHEMBL2146191” here?
A: The GI50 was 3.11 µM.

Q: “[Bis(aminomethyl)pentamethylenesilane]tetrachloropaltinum(IV), CHEMBL2146204” was tested. Which GI50 did it give?
A: The GI50 was 24.2 µM.

Q: With “[Bis(aminomethyl)ethylmethylsilane]tetrachloroplatinum(IV), CHEMBL2146192” as the substance, how does the GI50 read?
A: Its GI50 is 21.3 µM.

Q: How did the GI50 turn out when “[Bis(aminomethyl)tetramethylenesilane]tetrachloropaltinum(IV), CHEMBL2146189” was run?
A: Its GI50 is 21.5 µM.

Q: CISPLATIN, CHEMBL11359 was tested. Which GI50 did it give?
A: The GI50 was 3.74 µM.
